TIM10 inh: inhibits growth of TIM10 yeast strain | S. cerevisiae TIM10 strain growth, BacTiter-Glo luminescence, 24 h | AID 463195 | inhibition, % at 10 µM | 1.4% of 330,000 active;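 active = inhibition of 40% or more at the single tested concentration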;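 also: wild-type TIM10 isogenic control strain grown at permissive 25 °C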
SKKanGAS inh: blocks kanamycin growth of S. pyogenes SKKanGAS strain | BacTiter-Glo, 6 h | inhibition, % at 7.5 µM | 1.3% of 300,000 active;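 active = mean replicate score, as percent of positive control median, at least 50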;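 also: strain carries kanamycin resistance gene driven by streptokinase promoter and grows in 40 µg/ml kanamycin; loss of luminescence reflects streptokinase promoter inhibition or plain growth inhibition; 0% = median of DMSO wells and 100% = positive control at its reference dose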
PfHsp90 yeast 2: reduces growth (ATP signal) of yeast expressing P. falciparum Hsp90; S. cerevisiae expressing PfHsp90, BacTiter-Glo ATP, 48 h; yeast lacking PDR1 and PDR3 efflux regulators; inhibition, % at 9.4 µM; 0.32% of 310,000 active; AID 504621;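 active = every replicate shows inhibition above about 80%, whatever the replicate mean, limit read from the data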;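 also: 0% = DMSO neutral controls and 100% = 20 µM radicicol positive controls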
NLRP3 yeast inh: blocks the NALP3 inflammasome reconstituted in yeast; AID 2825; 0.39% of 330,000 active; Yeast reconstituted NLRP3/ASC/caspase-1, beta-gal luminescence, 24 h; inhibition, % at 10 µM;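 active = inhibition of 50% or more; inactive = inhibition below 50%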;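 also: plate controls were induced DMSO wells for no effect and uninduced yeast grown without galactose for full effect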
tim23-1 inh: growth inhibitors of tim23-1 mutant yeast; AID 463212; 1.3% of 330,000 active; S. cerevisiae tim23-1 growth, BacTiter-Glo luminescence, 24 h; inhibition, % at 20 µM;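 active = growth inhibition of the mutant yeast at or above 50%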;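 also: temperature-sensitive mutant grown at 25 °C; plate controls were DMSO-treated mutant yeast for no effect and medium wells lacking yeast for full effect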
tim10-1 inh: growth inhibitors of tim10-1 mutant yeast. S. cerevisiae tim10-1 ts strain growth, BacTiter-Glo, 24 h. inhibition, % at 20 µM. 2.2% of 330,000 active. AID 463190;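 active = inhibition of at least 40%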;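 also: mutant grown at 25 °C; 0% = DMSO wells with yeast and 100% = wells holding no yeast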
TIM10 conf: TIM10 yeast growth inhibition, confirmed | AID 463215 | inhibition, % at 10 µM | 63% of 4,600 active | S. cerevisiae tim10 strain growth, BacTiter-Glo luminescence, 24 h | shares compounds with TIM10 inh;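 active = inhibition of yeast growth at or above a set limit in either of two replicates at 10 µM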;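 also: this counterscreen used the strain with wild-type TIM10; 0% = yeast with DMSO and 100% = medium wells lacking yeast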
tim23-1 conf: confirmation of tim23-1 mutant yeast growth inhibitors; shares compounds with tim23-1 inh; S. cerevisiae tim23-1 growth, BacTiter-Glo luminescence, 24 h; inhibition, % at 20 µM; 83% of 4,400 active; AID 463218;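 active = inhibition above about 39% in either of two replicate wells at 20 µM, limit read from the data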;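 also: temperature-sensitive tim23-1 mutant grown at 25 °C; 0% = DMSO wells with yeast and 100% = medium wells without yeast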
An asterisk follows results filed as active; . = no result shown. Only some compounds are listed: those with a hit (about 4.5% of all), similar ones and a draw of the others.

SMILES	TIM10 inh	SKKanGAS inh	PfHsp90 yeast 2	NLRP3 yeast inh	tim23-1 inh	tim10-1 inh	TIM10 conf	tim23-1 conf
O=C(N/N=C/c1ccccc1O)c1cccc2ccccc12	41*	106*	-15	28	66*	-13	21	39
Cc1cccc(NC(=O)COc2ccc(Br)cc2/C=N/O)c1	56*	-12	5	39	50*	14	61*	78*
COc1ccc(SCCN2CC[C@@H](C(C)(C)C)CCC2=O)cc1	13	.	6	16	40	24	.	.
Cc1ccc(S(=O)(=O)N(C)CC(=O)OCC(=O)NCCN2C(=O)CSC2=O)cc1	-4	.	1	13	-1	22	.	.
Oc1ccc(Br)cc1C=Nc1cccn2cc(-c3ccccc3)nc12	4	14	11	-10	54*	29	.	54*
O=C(NC(=S)NCc1ccccc1Cl)c1cccs1	46*	.	2	16	67*	16	51*	52*
COc1cccc(OC)c1C(=O)Nc1nc2ccc(S(C)(=O)=O)cc2s1	-10	-5	-7	6	2	-5	.	.
CCOC(=O)c1c(N)sc(C(=O)Nc2ccccc2)c1C	41*	7	46	45	55*	-8	31	68*
COc1ccc(/C=C/C(=O)NC(=S)NNC(=O)c2cccnc2)cc1OC	12	19	-10	20	-3	25	.	.
COc1ccc(S(=O)(=O)N2CCN(Cc3ccc(Cl)cc3)CC2)cc1	42*	0	8	20	58*	28	40*	50*
CC(C)c1ccc2c(c1)C1(NN=C(c3ccccc3)S1)C(=O)N2 (configuration not stated)	51*	99*	-156	1	50*	28	40*	54*
N=c1c2c(-c3ccccc3)c(-c3ccccc3)n(Cc3ccco3)c2ncn1CCCn1ccnc1	.	4	-23	.	.	.	.	.
CCC(C)(C)c1ccc(OCCCC[n+]2cccc(C)c2C)c(C(C)(C)CC)c1	34	15	110*	37	59*	-8	.	36*
COC(=O)C1=C(C)N(Cc2ccccc2)C(=S)N[C@H]1c1cccc(F)c1	19	1	-42	23	52*	37	.	38
CCCCCCCCC1=NCCc2c1[nH]c1ccccc21	45*	8	-8	19	57*	38	13	43*
Cc1ccc2c(c1)C(=O)C(=O)N2Cc1ccc(C(F)(F)F)cc1	41*	.	150*	1	82*	30	58*	32*
O=C(C1CCN(S(=O)(=O)c2ccc(Cl)c(C(F)(F)F)c2)CC1)N1CCC1	2	.	-28	24	1	2	.	.
CCN(CC)CCNC(=O)c1ccc2c(c1NCCO)C(=O)c1ccccc1C2=O	43*	51*	.	37	70*	29	48*	60*
O=C1C(=O)c2ccc(-c3ccccc3)cc2-c2ccccc21	44*	101*	.	12	59*	36	61*	56*
COc1cccc(/C=N/NC(=O)C(=O)Nc2ccccc2OC(F)(F)C(F)F)c1O	45*	38	92*	17	54*	-2	56*	61*
Cc1cccc(NC(=O)C2C(c3ccccc3)C2(Cl)Cl)c1 (configuration not stated)	46*	12	2	38	52*	11	33*	51*
CSc1ccc(/C=C/C(=O)N2CCN(c3ccccn3)CC2)cc1	-5	0	-51	32	5	14	.	.
C[C@H]1CN(S(=O)(=O)c2ccc3c(c2)OCCO3)CCN1S(=O)(=O)c1c(F)cccc1F	22	.	5	3	51*	21	.	31
CCOc1ccc(N2C(=O)CC(NC3CCN(C(=O)c4cccs4)CC3)C2=O)cc1 (configuration not stated)	6	1	1	3	-3	-10	.	.
CCCCNC(=S)N/N=C/c1ccccc1F	47*	-3	-8	24	51*	35	-10	40*
CC(=O)c1ccc2c(c1)Cc1cc(C(C)=O)ccc1-2	11	-18	-7	40	15	16	.	.
CC1CCCC(C)N1C(=O)COC(=O)c1nn(C)c(=O)c2ccccc12 (configuration not stated)	7	-6	-27	-5	18	7	.	.
